This is an account of results in PubChem BioAssay (NCATS).

Inconclusive results are not listed. Values without a mark were called inactive. Activity calls are given as the source filed them. Calls come from the whole dose curve; as a rule, active = well fitted cell-killing curve with a large enough effect; inconclusive = small, poorly fitted or top-dose-only effect; inactive = no such curve, though single readings can be large or run the other way.
Potency is the fitted concentration of half-maximal effect.

The experiment is described as follows: Quantitative High-Throughput drug screen in 47 multiple myeloma cell lines against the NCATS MIPE library collection: NCIH929_DSMZ cell viability assay (AID 1918978). Note: nearly all actives have a fitted effect of over 35% in size. The following applies: NCI-H929 myeloma viability, CellTiter-Glo ATP, 48 h; series mostly up to 45.8 µM; viability, % of control: at the top concentration. The source says: PI: Beverly A. Mock Ph.D.
Laboratory of Cancer Biology and Genetics,
Center for Cancer Research, National Cancer Institute,
National Institute of Health, Bethesda, Maryland
Drug resistance and disease progression are common in multiple myeloma (MM) patients, underscoring the need for new therapeutic combinations. […] We hypothesized that effective combinations would reduce MYC expression and enhance p16 activity. […] These preclinical data identify potentially useful drug combinations for evaluation in drug-resistant MM and reveal potential mechanisms of combined drug sensitivity.
Described herein is the primary MIPE qHTS used to cherrypick compounds. Validated compounds were then further tested for potential synergistic activiy.
[1] Peat TJ, Gaikwad SM, Dubois W, Gyabaah-Kessie N, Zhang S, Gorjifard S, Phyo Z, Andres M, Hughitt VK, Simpson RM, Miller MA, Girvin AT, Taylor A, Williams D, D'Antonio N, Zhang Y, Rajagopalan A, Flietner E, Wilson K, Zhang X, Shinn P, Klumpp-Thomas C, McKnight C, Itkin Z, Chen L, Kazandijian D, Zhang J, Michalowski AM, Simmons JK, Keats J, Thomas CJ, Mock BA. Drug combinations identified by high-throughput screening promote cell cycle transition and upregulate Smad pathways in myeloma. Cancer Lett. 2023 Aug 1;568:216284. doi: 10.1016/j.canlet.2023.216284. Epub 2023 Jun 24. PMID: 37356470; PMCID: PMC10408729.
SEQUENCE No. (e.g., 1, 2, 3, etc.); […] (e.g., Cells, Incubation, Reagent, etc.); VALUE and DESCRIPTION.
1; Cells; 5 uL; white, solid bottom 1536-well Greiner assay plate.
2; Compounds; 23 nL; Kalypsis pin tool (Wako USA) equipped with a 1536-well pin head to transfer to the assay plates.
3; Incubation; 48 hours; 37C incubation.
4; Reagent;5uL; CellTiter Glo (Promega).
5; Detector; 425V; Luminescence; Viewlux PerkinElmer.
NOTES (numbers refer to Sequence numbers above)
1. The cell-based screening methods employed in this study were like those previously published. Briefly, the corresponding myeloma cell lines were screened in 1,536-well plates with 500 cells, 5-uL per well for inhibition of cell viability (assessed by measuring ATP levels with CellTiterGlo).
2. NCATS MIPE 4.0 library of approved and investigational drugs were added using the Kalypsis pin tool. Wells treated with DMSO only for 100% viability and media only for 0% viability were used as controls.
3. The assay plates were covered and incubated for 48 hours in a 37C, 5% CO2 incubator with controlled humidity.
4. After 48 hours, CellTilter-GloTM luminescent substrate mix (Promega) reagent was added to the assay plate and plates we incubated for 5 min at room temperature.
5. Signal was measured as median relative luminescence units on a ViewLux (PerkinElmer) multiplate reader.
[1] Heske CM, Davis MI, Baumgart JT, Wilson K, Gormally MV, Chen L, Zhang X, Ceribelli M, Duveau DY, Guha R, Ferrer M, Arnaldez FI, Ji J, Tran HL, Zhang Y, Mendoza A, Helman LJ, Thomas CJ. Matrix Screen Identifies Synergistic Combination of PARP Inhibitors and Nicotinamide Phosphoribosyltransferase (NAMPT) Inhibitors in Ewing Sarcoma. Clin Cancer Res. 2017 Dec 1;23(23):7301-7311. doi: 10.1158/1078-0432.CCR-17-1121. Epub 2017 Sep 12. PMID: 28899971; PMCID: PMC6636827.
(Cellular ATP, detected with luciferase, serves as a proxy for viable cell number.)
For the compound `C=C[C@@H]1CN2CCC1C[C@@H]2C(O)c1ccnc2ccc(OC)cc12` (stereo not given in full), the “viability, % of control” value is 93.3%.
As to `O=C(c1ccc(F)c(F)c1Nc1ccc(I)cc1F)N1CC(O)([C@H]2CCCCN2)C1`, the Potency is 14.8 µM (active).
Consider `COc1cc2nccc(Oc3ccc(NC(=O)Nc4ccc(F)cc4F)c(F)c3)c2cc1OC`, for which the “viability, % of control” value was 99%.
In the case of `CNc1nc(-c2ccc3c(N)n[nH]c3c2)cc(N2C[C@@H](C(=O)NC3CCCCC3)CC[C@@H]2C)n1`, the Potency is 1.18 µM (active).
For the compound `N#Cc1c(N(CC(=O)O)CC(=O)O)sc(C(=O)O)c1CC(=O)O`, the Potency was 26.4 µM (active).
As to `CC(=O)N1CCN(c2ccc(OCc3nn(C)c(C)c3-c3cccc4c(CCCOc5cc(C)c(Cl)c(C)c5)c(C(=O)O)n(Cc5cccnc5)c34)cc2)CC1`, the Potency was 2.96 µM (active).
Turning to `Nc1ccn([C@@H]2O[C@H](CO)[C@@H](O)[C@H]2O)c(=O)n1`, the “viability, % of control” value is 80.8%.
With `COc1c(C)cnc(Cn2cnc3c(Cl)nc(N)nc32)c1C`, the Potency was 0.187 µM (active).
On the same count and under the same terms, the figure for `Clc1ccc(C2(c3ccc(-c4cn[nH]c4)cc3)CCNCC2)cc1` is 2.96 µM (active); for `CN1CCC(COc2cnc(-c3cccc(Cn4nc(-c5cccc(C#N)c5)ccc4=O)c3)nc2)CC1` it is 0.0526 µM (active).
With `C[C@@H]1C[C@H]2[C@@H]3CCC4=CC(=O)C=C[C@]4(C)[C@@]3(F)[C@@H](O)C[C@]2(C)[C@@]1(O)C(=O)CO`, the “viability, % of control” value is 110%.
With `CCc1cccc(CC)c1NC(=O)N1Cc2[nH]nc(NC(=O)c3ccc(N4CCN(C)CC4)cc3)c2C1`, the Potency is 16.6 µM (active).
As for `NC(=O)c1noc([C@H](CCCC2CCCCC2)CC(=O)NO)n1`, the Potency was 14.8 µM (active).
As to `COc1cc2c(cc1Cc1cccc(Cl)c1F)c(=O)c(C(=O)O)cn2[C@H](CO)C(C)C`, the Potency was 18.7 µM (active).
In the case of `NC[C@H]1O[C@H](O[C@@H]2[C@@H](O)[C@@H](O[C@H]3O[C@H](CO)[C@@H](O)[C@H](N)[C@@H]3O)[C@H](N)C[C@@H]2N)[C@H](O)[C@@H](O)[C@H]1O`, the “viability, % of control” value is 94%.
Turning to `O=C(O)Cc1cccc(OCCCN(Cc2cccc(C(F)(F)F)c2Cl)CC(c2ccccc2)c2ccccc2)c1`, the Potency is 18.7 µM (active).
`O=C(O)C1=NC(C(=O)O)CC(C=CN2c3cc(O)c(OC4OC(CO)C(O)C(O)C4O)cc3CC2C(=O)O)=C1` (stereo not given): the “viability, % of control” value is 116%.
The same measure, in the same setting: the same measure for `CCN(CCO)CCCOc1ccc2c(Nc3cc(CC(=O)Nc4cccc(F)c4)[nH]n3)ncnc2c1`: 97.2%.
Take `Nc1ncnc2c1ncn2[C@@H]1O[C@H](CO)[C@@H](O)[C@@H]1O`: the Potency is 8.33 µM (active).
On the same count and under the same terms, the same measure for `CN(C)c1ccccc1CN1CCCN(Cc2ccccc2N(C)C)C1c1ccncc1`: 14.8 µM (active); for `COc1cc([C@H]2Oc3cc([C@H]4Oc5cc(O)cc(O)c5C(=O)[C@H]4O)ccc3O[C@H]2CO)ccc1O`: 23.5 µM (active).
In the case of `CCNC(=O)Nc1ccc(Oc2ncnc(N)c2C=NOC)cc1Cl`, the “viability, % of control” value was 92.3%.
`NC(N)=Nc1nc(CSCCC(N)=NS(N)(=O)=O)cs1`: the Potency is 8.33 µM (active).
On the same count and under the same terms, the figure for `CN1CCN(c2ncc(-c3cc(Cl)cc(Cl)c3Cl)c(N)n2)CC1` is 23.5 µM (active); for `CC(=O)Nc1cccc(-n2c(=O)n(C3CC3)c(=O)c3c(Nc4ccc(I)cc4F)n(C)c(=O)c(C)c32)c1` it is 0.0187 µM (active); for `CNC(=O)[C@H](CC1=CN=C2C=CCC=C12)NC(=O)[C@@H](CC(=O)NO)CC(C)C` it is 23.5 µM (active).
Consider `N#CC1(c2cccc(C(=O)Nc3cc(Oc4ccc5nc(NC(=O)C6CC6)sc5n4)ccc3F)c2Cl)CC1`, for which the Potency was 6.62 µM (active).
As for `C[C@]12C=CC(=O)C=C1CC[C@@H]1[C@@H]2[C@@H](O)C[C@@]2(C)[C@@H]1CC[C@]2(O)C(=O)CO`, the Potency is 2.35 µM (active).
Consider `COc1ccc2c(c1)CC[C@H]1[C@@H]2CC[C@]2(C)[C@@H](NCCCCCCN3C(=O)C=CC3=O)CC[C@H]12`, for which the “viability, % of control” value was 126%.
Take `COc1cc(Nc2nc3ccccc3nc2NS(=O)(=O)c2ccc(NC(=O)c3ccc(C)c(OC)c3)cc2)cc(OC)c1`: the Potency was 14.8 µM (active).
Same read-out and setting: the figure for `Cc1ccc(NC(=O)Nc2cc(C(F)(F)F)ccc2F)cc1Nc1ccc2c(c1)NC(=O)C2=Cc1ccc[nH]1` is 4.18 µM (active).
On to `NC(=O)c1ncn([C@@H]2O[C@H](CO)[C@@H](O)[C@@H]2O)n1`, for which the “viability, % of control” value is 121%.
In the case of `Oc1ccc(C=Cc2cc(O)cc(O)c2)cc1`, the “viability, % of control” value was 97.8%.
Take `CC[C@H](C=C[C@@H](C)[C@H]1CC[C@H]2[C@@H]3CC=C4C[C@@H](O)CC[C@]4(C)[C@@H]3CC[C@]12C)C(C)C`: the “viability, % of control” value was 94.6% [at 23.2 µM].
Same read-out and setting: the same measure for `CON(C)C(=O)N1N=C(c2cc(F)ccc2F)S[C@]1(CCCN)c1ccccc1`: 93.3%.
In the case of `Cc1cc(-c2ncc(CC(=O)Nc3ccc(-c4cnccn4)cn3)cc2C)ccn1`, the Potency is 20.9 µM (active).
Regarding `CNC(=O)c1cc(COc2nnc(Nc3ccc(Cl)cc3)c3ccoc23)ccn1`, the “viability, % of control” value is 102%.
As to `c1ccc(-c2oc3ncnc(NC[C@@H]4CCCO4)c3c2-c2ccccc2)cc1`, the “viability, % of control” value was 83.4%.
With `O=S(=O)(O)c1ccc2cc(N=Nc3cc(S(=O)(=O)O)c4cccnc4c3O)ccc2c1`, the Potency was 7.43 µM (active).
For the compound `CC1(C)CC(=O)c2c(C(F)(F)F)nn(-c3ccc(C(N)=O)c(NC4CCC(O)CC4)c3)c2C1` (stereo not given), the Potency was 0.105 µM (active).
